Data taken from PubChem BioAssay (EPA / NIEHS).
Activity calls are given as the source filed them. Rule for the calls: active = hit-call score of the fitted dose curve at least 0.9, where 1 is the maximum; inactive = score below 0.9.

Legend:
Conditions in all cases: mRNA level, 48 h; actives raise or lower the signal
[1] = read-out: Hypoxia-inducible factor 1-alpha (Homo sapiens) (UniProt Q16665); test: LTEA_HepaRG_HIF1A: Life Technologies and Expression Analysis (LTEA) Assay for Hypoxia-inducible factor 1 (HIF1A) Trancription factor using HepaRG (AID 2283503)
Summary of the method: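 Differentiated HepaRG cells in serum-free induction medium exposed 48 h, in duplicate, to 8-point half-log series from 100 uM in 0.5% DMSO. HIF1A mRNA measured by TaqMan qRT-PCR, normalized to ACTB/GAPDH/POLR2A, fitted bidirectionally versus DMSO.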

[2] = read-out: 3-Hydroxy-3-Methylglutaryl-CoA Synthase 2 (HMGCS2), HMGCS2 (gene 3158); test: LTEA_HepaRG_HMGCS2: Life Technologies and Expression Analysis (LTEA) Assay for 3-Hydroxy-3-Methylglutaryl-CoA Synthase 2 (HMGCS2) using HepaRG (AID 2283504)
Summary of the method: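 Differentiated human HepaRG cells were exposed in duplicate for 48 h in serum-free induction medium to eight concentrations (top 100 uM, half-log steps, 0.5% DMSO). HMGCS2 mRNA was quantified by TaqMan qRT-PCR, normalised to ACTB, GAPDH and POLR2A, then fitted bidirectionally against DMSO.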

HGF (gene 3082) = test: LTEA_HepaRG_HGF: Life Technologies and Expression Analysis (LTEA) Assay for Hepatocyte Growth Facto (HGF) using HepaRG (AID 2283505)
Summary of the method: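 Differentiated human HepaRG cells in serum-free induction medium were exposed in duplicate for 48 h to eight concentrations (top 100 uM, half-log steps, 0.5% DMSO). HGF mRNA was quantified by qRT-PCR, normalized to ACTB, GAPDH and POLR2A.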

[3] = read-out: Insulin Like Growth Factor 1 (IGF1), IGF1 (gene 3479); test: LTEA_HepaRG_IGF1: Life Technologies and Expression Analysis (LTEA) Assay for Insulin Like Growth Factor 1 (IGF1) using HepaRG (AID 2283506)
Summary of the method: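 Differentiated HepaRG cells in serum-free induction medium, exposed 48 h in duplicate to 8 half-log concentrations up to 100 uM in 0.5% DMSO. IGF1 mRNA by Fluidigm qRT-PCR, normalised to ACTB, GAPDH and POLR2A.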

[4] = read-out: Intercellular Adhesion Molecule 1 (ICAM1), ICAM1 (gene 3383); test: LTEA_HepaRG_ICAM1: Life Technologies and Expression Analysis (LTEA) Assay for Intercellular Adhesion Molecule 1 (ICAM1) using HepaRG (AID 2283507)
Summary of the method: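 Differentiated HepaRG cells in serum-free induction medium were exposed in duplicate for 48 h to eight half-log concentrations up to 100 uM in 0.5% DMSO. Transcript levels were measured by qRT-PCR normalized to ACTB, GAPDH and POLR2A; bidirectional fits relative to DMSO.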

[5] = read-out: Insulin-like growth factor-binding protein 1 (IGFBP1), IGFBP1 (gene 3484); test: LTEA_HepaRG_IGFBP1: Life Technologies and Expression Analysis (LTEA) Assay for Insulin-like growth factor-binding protein 1 (IGFBP1) using HepaRG (AID 2283508)
Summary of the method: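 Differentiated human HepaRG cells in serum-free induction medium were exposed in duplicate for 48 h to eight concentrations, top 100 uM with half-log dilutions, in 0.5% DMSO. Transcript levels came from qRT-PCR normalised to ACTB, GAPDH and POLR2A, fitted bidirectionally against DMSO.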

[6] = read-out: Interleukin 6 (IL6), IL6 (gene 3569); test: LTEA_HepaRG_IL6: Life Technologies and Expression Analysis (LTEA) Assay for Interleukin 6 (IL6) using HepaRG (AID 2283509)
Summary of the method: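 HepaRG cells exposed in duplicate for 48 h to eight half-log concentrations, top 100 uM, in 0.5% DMSO serum-free induction medium. mRNA measured by qRT-PCR, normalized to ACTB, GAPDH and POLR2A. Bidirectional fit versus DMSO.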

[7] = read-out: Interleukin 6 Receptor (IL6R), IL6R (gene 3570); test: LTEA_HepaRG_IL6R: Life Technologies and Expression Analysis (LTEA) Assay for Interleukin 6 Receptor (IL6R) using HepaRG (AID 2283510);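 for AC50: TaqMan qRT-PCR signal normalized to ACTB GAPDH and POLR2A housekeeping genes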
Summary of the method: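 Differentiated HepaRG cells, plated 48 h, then exposed in duplicate for 48 h in serum-free induction medium to 8 half-log concentrations (top 100 uM, 0.5% DMSO). IL6R mRNA measured by TaqMan qRT-PCR, normalized to ACTB/GAPDH/POLR2A; bidirectional fit vs DMSO.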

[8] = read-out: Potassium channel subfamily K member 1 (KCNK1), KCNK1 (gene 3775); test: LTEA_HepaRG_KCNK1: Life Technologies and Expression Analysis (LTEA) Assay for Potassium channel subfamily K member 1 (KCNK1) using HepaRG (AID 2283511)
Summary of the method: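 Differentiated HepaRG cells, 48 h exposure in serum-free induction medium with 0.5% DMSO; 8 concentrations, half-log from 100 uM, duplicate. KCNK1 mRNA by qRT-PCR, normalized to ACTB, GAPDH, POLR2A; bidirectional fit vs DMSO.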

[9] = read-out: Keratin 19 (KRT19), KRT19 (gene 3880); test: LTEA_HepaRG_KRT19: Life Technologies and Expression Analysis (LTEA) Assay for Keratin 19 (KRT19) using HepaRG (AID 2283512)
Summary of the method: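 Differentiated human HepaRG cells, plated 48 h, were exposed in duplicate for 48 h in serum-free induction medium to eight half-log concentrations up to 100 uM in 0.5% DMSO. KRT19 mRNA was quantified by qRT-PCR, normalized to ACTB, GAPDH and POLR2A, and fitted bidirectionally versus DMSO.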

Measured: AC50

Hypoxia-inducible factor 1-alpha (Homo sapiens), sequence (Q16665 whole entry, looked up): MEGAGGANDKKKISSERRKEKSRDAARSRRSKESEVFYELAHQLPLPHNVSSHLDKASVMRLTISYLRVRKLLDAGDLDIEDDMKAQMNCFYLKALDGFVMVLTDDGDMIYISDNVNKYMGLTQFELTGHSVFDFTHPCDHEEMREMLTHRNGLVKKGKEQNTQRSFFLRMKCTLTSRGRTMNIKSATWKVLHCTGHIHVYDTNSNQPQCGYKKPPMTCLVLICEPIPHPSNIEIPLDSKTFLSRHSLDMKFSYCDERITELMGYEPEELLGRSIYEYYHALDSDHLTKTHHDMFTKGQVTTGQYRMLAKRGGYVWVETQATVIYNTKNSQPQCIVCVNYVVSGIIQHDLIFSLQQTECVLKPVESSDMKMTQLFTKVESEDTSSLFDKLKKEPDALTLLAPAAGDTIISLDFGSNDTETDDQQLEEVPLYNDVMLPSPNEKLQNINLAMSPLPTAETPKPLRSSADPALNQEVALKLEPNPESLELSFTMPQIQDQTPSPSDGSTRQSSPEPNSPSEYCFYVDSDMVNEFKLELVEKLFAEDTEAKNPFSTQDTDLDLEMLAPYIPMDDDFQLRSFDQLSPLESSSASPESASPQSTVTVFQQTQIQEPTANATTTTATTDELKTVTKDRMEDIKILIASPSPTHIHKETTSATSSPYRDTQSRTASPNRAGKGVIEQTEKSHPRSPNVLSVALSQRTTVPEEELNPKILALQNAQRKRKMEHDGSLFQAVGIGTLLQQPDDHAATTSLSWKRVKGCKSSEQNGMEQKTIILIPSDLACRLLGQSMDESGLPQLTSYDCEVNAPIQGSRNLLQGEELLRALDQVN

CC1COC(Cn2cncn2)(c2ccc(Oc3ccc(Cl)cc3)cc2Cl)O1 (stereo unspecified)
inactive: HGF (gene 3082) | [7]
active: [1] 11.6 µM | [2] 11.7 µM | [3] 12.1 µM | [4] 26.2 µM | [5] 19 µM | [6] 31.9 µM | [8] 33.1 µM | [9] 12.9 µM

COP(N)(=O)SC (stereo unspecified)
inactive: [1] | [2] | HGF (gene 3082) | [3] | [4] | [5] | [6] | [7] | [8] | [9]

C#CCOS(=O)OC1CCCCC1Oc1ccc(C(C)(C)C)cc1 (stereo unspecified)
inactive: [4]
active: [1] 26.4 µM | [2] 25.6 µM | HGF (gene 3082) 20.1 µM | [3] 19.5 µM | [5] 14.6 µM | [6] 23.1 µM | [7] 14.5 µM | [8] 21.5 µM | [9] 12.8 µM

CC1=C(C(=O)Nc2ccccc2)SCCO1
active: [2] 71.8 µM | [7] 50 µM | [9] 41.7 µM
inactive: [1] | HGF (gene 3082) | [3] | [4] | [5] | [6] | [8]

C=CCC1=C(C)[C@@H](OC(=O)[C@@H]2[C@@H](C=C(C)C)C2(C)C)CC1=O
active: [2] 50 µM | [3] 50 µM
inactive: [1] | HGF (gene 3082) | [4] | [5] | [6] | [7] | [8] | [9]

OC(c1ccc(Cl)cc1)(c1cncnc1)c1ccccc1Cl (stereo unspecified)
inactive: [1] | [7] | [9]
active: [2] 82 µM | HGF (gene 3082) 62 µM | [3] 37.3 µM | [4] 74.3 µM | [5] 71.9 µM | [6] 73 µM | [8] 50 µM

COC(=O)N(OC)c1ccccc1COc1ccn(-c2ccc(Cl)cc2)n1
inactive: HGF (gene 3082) | [7]
active: [1] 50 µM | [2] 75.3 µM | [3] 68.1 µM | [4] 81.2 µM | [5] 64.3 µM | [6] 83.9 µM | [8] 86.2 µM | [9] 23.3 µM

Fc1ccc(Oc2ccnc3cc(Cl)cc(Cl)c23)cc1
active: [3] 50 µM | [5] 57.2 µM | [6] 77.4 µM | [9] 50 µM
inactive: [1] | [2] | HGF (gene 3082) | [4] | [8]

CS/C(C)=N/OC(=O)N(C)SN(C)C(=O)O/N=C(\C)SC
inactive: [1] | [2] | HGF (gene 3082) | [3] | [4] | [5] | [6] | [7] | [8] | [9]

CCOc1cc(Oc2ccc(C(F)(F)F)cc2Cl)ccc1[N+](=O)[O-]
active: [2] 41.9 µM | [3] 50 µM | [4] 50 µM | [5] 68.8 µM | [8] 30 µM | [9] 33.8 µM
inactive: [1] | [6] | [7]

N#CC(CCc1ccc(Cl)cc1)(Cn1cncn1)c1ccccc1 (stereo unspecified)
active: [1] 73.7 µM | [2] 67.9 µM | HGF (gene 3082) 93.6 µM | [3] 50 µM | [4] 71.6 µM | [5] 74.4 µM | [6] 80.2 µM | [8] 44.6 µM
inactive: [7] | [9]

N#Cc1nn(-c2c(Cl)cc(C(F)(F)F)cc2Cl)c(N)c1S(=O)C(F)(F)F (stereo unspecified)
active: [1] 79.5 µM | [2] 38.3 µM | HGF (gene 3082) 90.3 µM | [3] 13.4 µM | [5] 47.7 µM | [6] 44.8 µM | [7] 91.4 µM | [9] 12.6 µM
inactive: [4] | [8]

Oc1ccccc1-c1ccccc1
inactive: [1] | [2] | HGF (gene 3082) | [3] | [4] | [5] | [6] | [7] | [8] | [9]

CCON=C(CC)C1=C(O)CC(c2c(C)cc(C)cc2C)CC1=O (stereo unspecified)
inactive: [1] | [2] | HGF (gene 3082) | [3] | [4] | [5] | [6] | [7] | [8] | [9]

O=C(Nc1ccccc1)Nc1ccnc(Cl)c1
active: [2] 28.6 µM | HGF (gene 3082) 78 µM | [3] 28.3 µM | [5] 63.4 µM | [6] 93.9 µM | [7] 76.2 µM | [9] 28.1 µM
inactive: [1] | [4] | [8]

COP(=S)(OC)Oc1nc(Cl)c(Cl)cc1Cl
inactive: [1] | [2] | HGF (gene 3082) | [3] | [4] | [5] | [6] | [7] | [8] | [9]

CCCC1COC(Cn2cncn2)(c2ccc(Cl)cc2Cl)O1 (stereo unspecified)
inactive: [7] | [8]
active: [1] 50 µM | [2] 36.5 µM | HGF (gene 3082) 50 µM | [3] 25.5 µM | [4] 77.1 µM | [5] 34.4 µM | [6] 83.2 µM | [9] 1.12 µM

Cc1c(F)c(F)c(COC(=O)C2C(/C=C(\Cl)C(F)(F)F)C2(C)C)c(F)c1F (stereo unspecified)
inactive: [1] | [2] | HGF (gene 3082) | [4] | [5] | [6] | [7] | [8] | [9]
active: [3] 69.4 µM

Cc1cc(Cl)ccc1OCC(=O)O
inactive: [1] | [2] | HGF (gene 3082) | [3] | [4] | [5] | [6] | [7] | [8] | [9]

C=CC1(C)OC(=O)N(c2cc(Cl)cc(Cl)c2)C1=O (stereo unspecified)
inactive: [1] | [2] | HGF (gene 3082) | [3] | [4] | [5] | [6] | [7] | [8] | [9]

CCCCNC(=O)OCC#CI
inactive: [1] | [2] | HGF (gene 3082) | [3] | [4] | [5] | [6] | [7] | [8] | [9]

CCc1nn(C)c(C(=O)NCc2ccc(C(C)(C)C)cc2)c1Cl
active: [2] 8.88 µM | HGF (gene 3082) 78.6 µM | [3] 0.782 µM | [4] 2.34 µM | [5] 2.34 µM | [6] 1.37 µM | [8] 9.92 µM | [9] 0.616 µM
inactive: [1] | [7]

CCCCOC(=O)c1ccccc1C(=O)OCCCC
inactive: [1] | [2] | HGF (gene 3082) | [3] | [4] | [5] | [6] | [7] | [8] | [9]

CC(Oc1ccc(Cl)cc1Cl)C(=O)O (stereo unspecified)
inactive: [1] | [2] | HGF (gene 3082) | [3] | [4] | [5] | [6] | [7] | [8] | [9]

CNC(=O)ON=CC(C)(C)SC
inactive: [1] | [2] | HGF (gene 3082) | [3] | [4] | [5] | [6] | [7] | [8] | [9]

CCOP(=S)(OCC)SCn1c(=O)oc2cc(Cl)ccc21
inactive: [1] | [2] | HGF (gene 3082) | [4] | [5] | [6] | [7] | [8]
